# Measured values published in article PMC7862700, “An all-to-all approach to the identification of sequence-specific readers for epigenetic DNA modifications on cytosine”.
# Columns and labels:
# Test in all cases: DAPPL (digital affinity profiling via proximity ligation, sequencing); 10 mM Tris-HCl pH 7.5, 50 mM NaCl, 1 mM DTT, 4% glycerol, room temperature, 30 min; GST-TFs on glutathione beads, 16-mer random dsDNA library, 0.1% formaldehyde crosslink after washing; high values mean tight binding
# Conditions in all cases: protein: recombinant; tags: N-terminal GST; dsDNA, one strand shown
# [1] = target: T1, ERF (Homo sapiens, UniProt P50548 1-548)
# T1 sequence: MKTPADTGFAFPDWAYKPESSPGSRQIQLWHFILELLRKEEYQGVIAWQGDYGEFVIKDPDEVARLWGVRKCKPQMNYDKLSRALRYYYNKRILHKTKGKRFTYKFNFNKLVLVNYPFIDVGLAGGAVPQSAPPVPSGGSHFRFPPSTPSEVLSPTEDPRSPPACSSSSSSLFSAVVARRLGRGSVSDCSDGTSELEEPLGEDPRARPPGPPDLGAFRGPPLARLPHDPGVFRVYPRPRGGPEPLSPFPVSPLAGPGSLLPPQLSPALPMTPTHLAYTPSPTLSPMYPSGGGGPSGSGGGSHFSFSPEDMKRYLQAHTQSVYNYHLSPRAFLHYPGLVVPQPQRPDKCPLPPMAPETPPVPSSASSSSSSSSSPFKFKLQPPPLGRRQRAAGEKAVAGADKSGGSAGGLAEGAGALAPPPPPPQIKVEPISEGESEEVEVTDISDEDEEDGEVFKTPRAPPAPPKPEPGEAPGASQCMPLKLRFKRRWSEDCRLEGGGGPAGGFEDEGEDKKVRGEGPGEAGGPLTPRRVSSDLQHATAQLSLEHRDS
# Outline: (§1)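 Human transcription factors carrying a GST fusion were produced in yeast, bound to glutathione beads, tagged with DNA barcodes and pooled together with a tag-only sample. Each pool was held with 200 nmole of a random double-stranded 16-mer DNA library in Tris/NaCl/DTT/glycerol buffer for 30 min at room temperature, then washed, crosslinked in 0.1% formaldehyde, proximity-ligated with BsaI/T4 ligase (1 h, 37 °C), PCR-amplified and sequenced on an Illumina NextSeq500. Binding signal is the read frequency of each hexamer for a given factor divided by its frequency in the tag-only sample.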
# [2] = target: T2, ETV3L (Homo sapiens, UniProt Q6ZN32 1-361)
# T2 sequence: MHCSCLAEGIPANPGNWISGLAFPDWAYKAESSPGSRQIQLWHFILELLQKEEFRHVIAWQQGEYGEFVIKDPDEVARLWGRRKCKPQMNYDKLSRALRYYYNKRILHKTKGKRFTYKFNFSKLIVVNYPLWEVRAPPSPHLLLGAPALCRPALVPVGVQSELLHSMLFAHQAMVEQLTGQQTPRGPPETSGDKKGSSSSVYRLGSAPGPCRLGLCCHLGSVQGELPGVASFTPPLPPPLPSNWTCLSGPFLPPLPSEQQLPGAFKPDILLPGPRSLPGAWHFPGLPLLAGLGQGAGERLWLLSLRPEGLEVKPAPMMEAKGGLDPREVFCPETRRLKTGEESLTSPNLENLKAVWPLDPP
# Outline: as §1
# [3] = target: T3, ETS2 (Homo sapiens, UniProt P15036 1-469)
# T3 sequence: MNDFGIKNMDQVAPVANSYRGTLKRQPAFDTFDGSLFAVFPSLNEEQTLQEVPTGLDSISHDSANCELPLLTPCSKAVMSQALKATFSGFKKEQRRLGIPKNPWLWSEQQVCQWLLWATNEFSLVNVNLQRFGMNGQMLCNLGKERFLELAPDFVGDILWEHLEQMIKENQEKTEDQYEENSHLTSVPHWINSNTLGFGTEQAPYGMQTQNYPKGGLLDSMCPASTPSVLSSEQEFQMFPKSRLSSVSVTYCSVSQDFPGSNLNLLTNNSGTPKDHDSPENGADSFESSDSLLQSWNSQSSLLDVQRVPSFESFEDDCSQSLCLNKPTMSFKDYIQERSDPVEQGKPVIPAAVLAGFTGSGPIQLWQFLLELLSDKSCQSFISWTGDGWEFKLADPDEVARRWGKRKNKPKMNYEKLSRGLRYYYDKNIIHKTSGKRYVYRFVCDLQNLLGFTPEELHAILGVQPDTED
# Outline: as §1
# [4] = target: T4, SPDEF (Homo sapiens, UniProt O95238 1-335)
# T4 sequence: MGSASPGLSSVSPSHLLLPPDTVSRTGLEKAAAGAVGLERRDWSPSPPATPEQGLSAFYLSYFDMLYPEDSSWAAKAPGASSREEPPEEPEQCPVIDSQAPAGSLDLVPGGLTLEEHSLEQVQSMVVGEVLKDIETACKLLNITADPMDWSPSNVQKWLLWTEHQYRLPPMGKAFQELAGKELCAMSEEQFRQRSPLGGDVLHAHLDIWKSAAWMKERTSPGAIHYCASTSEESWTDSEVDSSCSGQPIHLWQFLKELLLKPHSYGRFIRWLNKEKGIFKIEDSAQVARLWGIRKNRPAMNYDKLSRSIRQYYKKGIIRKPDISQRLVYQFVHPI
# Outline: as §1
# [5] = target: T5, ETV7 (Homo sapiens, UniProt Q9Y603 1-341)
# T5 sequence: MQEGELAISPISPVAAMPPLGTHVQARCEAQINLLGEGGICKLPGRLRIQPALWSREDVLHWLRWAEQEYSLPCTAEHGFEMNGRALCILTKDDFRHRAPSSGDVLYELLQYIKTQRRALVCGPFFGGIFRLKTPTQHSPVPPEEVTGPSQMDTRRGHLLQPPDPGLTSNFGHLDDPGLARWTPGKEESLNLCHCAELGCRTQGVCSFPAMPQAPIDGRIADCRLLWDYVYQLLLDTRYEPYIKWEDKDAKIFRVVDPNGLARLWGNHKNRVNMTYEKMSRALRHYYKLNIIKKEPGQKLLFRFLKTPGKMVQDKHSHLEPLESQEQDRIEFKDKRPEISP
# Outline: as §1
# [6] = target: T6, ELF5 (Homo sapiens, UniProt Q9UKW6-2 1-255)
# T6 sequence: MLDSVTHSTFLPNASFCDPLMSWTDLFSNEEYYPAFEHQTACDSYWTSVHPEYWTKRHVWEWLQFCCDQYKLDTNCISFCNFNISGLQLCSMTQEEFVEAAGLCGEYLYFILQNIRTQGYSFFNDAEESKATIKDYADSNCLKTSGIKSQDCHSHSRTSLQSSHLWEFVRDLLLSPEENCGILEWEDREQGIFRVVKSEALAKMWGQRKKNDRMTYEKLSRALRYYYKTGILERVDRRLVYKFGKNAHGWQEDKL
# Outline: as §1
# [7] = target: T7, ETV3 (Homo sapiens, UniProt P41162-2 1-143)
# T7 sequence: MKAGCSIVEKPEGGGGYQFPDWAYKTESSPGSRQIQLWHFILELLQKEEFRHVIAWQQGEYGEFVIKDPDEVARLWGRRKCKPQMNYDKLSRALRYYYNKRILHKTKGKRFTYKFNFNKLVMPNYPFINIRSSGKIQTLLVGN
# Outline: as §1
# [8] = target: ETV6 (Homo sapiens, UniProt P41212 1-452)
# Chain of ETV6 (P41212 whole entry): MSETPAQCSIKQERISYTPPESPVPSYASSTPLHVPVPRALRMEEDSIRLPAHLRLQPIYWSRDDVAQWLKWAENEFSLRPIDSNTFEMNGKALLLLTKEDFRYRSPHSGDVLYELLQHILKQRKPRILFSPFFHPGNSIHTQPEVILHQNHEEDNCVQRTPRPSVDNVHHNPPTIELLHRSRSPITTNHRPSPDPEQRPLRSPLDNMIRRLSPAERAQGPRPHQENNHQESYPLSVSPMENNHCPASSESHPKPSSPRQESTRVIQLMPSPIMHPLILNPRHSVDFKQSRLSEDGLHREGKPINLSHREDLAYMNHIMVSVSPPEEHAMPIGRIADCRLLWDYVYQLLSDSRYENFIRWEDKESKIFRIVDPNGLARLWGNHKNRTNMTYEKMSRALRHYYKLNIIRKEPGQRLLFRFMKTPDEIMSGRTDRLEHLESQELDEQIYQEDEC
# Outline: as §1
Sequence,binding signal [1],binding signal [2],binding signal [3],binding signal [4],binding signal [5],binding signal [6],binding signal [7],binding signal [8]
AAATGT,"1.27 fold enrichment (6-mer frequency, TF over GST control)","1.33 fold enrichment (6-mer frequency, TF over GST control)","1.44 fold enrichment (6-mer frequency, TF over GST control)","1.27 fold enrichment (6-mer frequency, TF over GST control)","1.27 fold enrichment (6-mer frequency, TF over GST control)","1.48 fold enrichment (6-mer frequency, TF over GST control)","1.3 fold enrichment (6-mer frequency, TF over GST control)","1.31 fold enrichment (6-mer frequency, TF over GST control)"
CTTAGG,"1.12 fold enrichment (6-mer frequency, TF over GST control)","1.01 fold enrichment (6-mer frequency, TF over GST control)","1.23 fold enrichment (6-mer frequency, TF over GST control)","1.06 fold enrichment (6-mer frequency, TF over GST control)","1.17 fold enrichment (6-mer frequency, TF over GST control)","1.11 fold enrichment (6-mer frequency, TF over GST control)","1.1 fold enrichment (6-mer frequency, TF over GST control)","1.15 fold enrichment (6-mer frequency, TF over GST control)"
CCCGTA,"1.09 fold enrichment (6-mer frequency, TF over GST control)","1.19 fold enrichment (6-mer frequency, TF over GST control)","1.2 fold enrichment (6-mer frequency, TF over GST control)","1.24 fold enrichment (6-mer frequency, TF over GST control)","1.12 fold enrichment (6-mer frequency, TF over GST control)","1.21 fold enrichment (6-mer frequency, TF over GST control)","1.21 fold enrichment (6-mer frequency, TF over GST control)","1.25 fold enrichment (6-mer frequency, TF over GST control)"
ATCCTG,"1.28 fold enrichment (6-mer frequency, TF over GST control)","1.49 fold enrichment (6-mer frequency, TF over GST control)","1.56 fold enrichment (6-mer frequency, TF over GST control)","2.47 fold enrichment (6-mer frequency, TF over GST control)","1.51 fold enrichment (6-mer frequency, TF over GST control)","1.84 fold enrichment (6-mer frequency, TF over GST control)","1.61 fold enrichment (6-mer frequency, TF over GST control)","1.48 fold enrichment (6-mer frequency, TF over GST control)"
TCTCGT,"1.16 fold enrichment (6-mer frequency, TF over GST control)","1.21 fold enrichment (6-mer frequency, TF over GST control)","1.34 fold enrichment (6-mer frequency, TF over GST control)","1.15 fold enrichment (6-mer frequency, TF over GST control)","1.2 fold enrichment (6-mer frequency, TF over GST control)","1.24 fold enrichment (6-mer frequency, TF over GST control)","1.03 fold enrichment (6-mer frequency, TF over GST control)","1.18 fold enrichment (6-mer frequency, TF over GST control)"
CTTAAA,"1.17 fold enrichment (6-mer frequency, TF over GST control)","1.3 fold enrichment (6-mer frequency, TF over GST control)","1.28 fold enrichment (6-mer frequency, TF over GST control)","1.27 fold enrichment (6-mer frequency, TF over GST control)","1.19 fold enrichment (6-mer frequency, TF over GST control)","1.16 fold enrichment (6-mer frequency, TF over GST control)","1.22 fold enrichment (6-mer frequency, TF over GST control)","1.26 fold enrichment (6-mer frequency, TF over GST control)"
ATATTA,"1.16 fold enrichment (6-mer frequency, TF over GST control)","1.17 fold enrichment (6-mer frequency, TF over GST control)","1.06 fold enrichment (6-mer frequency, TF over GST control)","1.11 fold enrichment (6-mer frequency, TF over GST control)","1.1 fold enrichment (6-mer frequency, TF over GST control)","1.09 fold enrichment (6-mer frequency, TF over GST control)","1.18 fold enrichment (6-mer frequency, TF over GST control)","1.13 fold enrichment (6-mer frequency, TF over GST control)"
ACTATA,"1.29 fold enrichment (6-mer frequency, TF over GST control)","1.24 fold enrichment (6-mer frequency, TF over GST control)","1.36 fold enrichment (6-mer frequency, TF over GST control)","1.42 fold enrichment (6-mer frequency, TF over GST control)","1.28 fold enrichment (6-mer frequency, TF over GST control)","1.35 fold enrichment (6-mer frequency, TF over GST control)","1.33 fold enrichment (6-mer frequency, TF over GST control)","1.31 fold enrichment (6-mer frequency, TF over GST control)"
CACGTA,"1.19 fold enrichment (6-mer frequency, TF over GST control)","1.17 fold enrichment (6-mer frequency, TF over GST control)","1.14 fold enrichment (6-mer frequency, TF over GST control)","1.15 fold enrichment (6-mer frequency, TF over GST control)","1.18 fold enrichment (6-mer frequency, TF over GST control)","1.15 fold enrichment (6-mer frequency, TF over GST control)","1.16 fold enrichment (6-mer frequency, TF over GST control)","1.11 fold enrichment (6-mer frequency, TF over GST control)"
TACGCT,"1.4 fold enrichment (6-mer frequency, TF over GST control)","1.27 fold enrichment (6-mer frequency, TF over GST control)","1.22 fold enrichment (6-mer frequency, TF over GST control)","1.32 fold enrichment (6-mer frequency, TF over GST control)","1.31 fold enrichment (6-mer frequency, TF over GST control)","1.24 fold enrichment (6-mer frequency, TF over GST control)","1.42 fold enrichment (6-mer frequency, TF over GST control)","1.28 fold enrichment (6-mer frequency, TF over GST control)"
GCTTCA,"1.33 fold enrichment (6-mer frequency, TF over GST control)","1.35 fold enrichment (6-mer frequency, TF over GST control)","1.27 fold enrichment (6-mer frequency, TF over GST control)","1.31 fold enrichment (6-mer frequency, TF over GST control)","1.34 fold enrichment (6-mer frequency, TF over GST control)","1.28 fold enrichment (6-mer frequency, TF over GST control)","1.24 fold enrichment (6-mer frequency, TF over GST control)","1.33 fold enrichment (6-mer frequency, TF over GST control)"
ATCCGG,"2.34 fold enrichment (6-mer frequency, TF over GST control)","2.49 fold enrichment (6-mer frequency, TF over GST control)","2.66 fold enrichment (6-mer frequency, TF over GST control)","4.67 fold enrichment (6-mer frequency, TF over GST control)","2.25 fold enrichment (6-mer frequency, TF over GST control)","3.06 fold enrichment (6-mer frequency, TF over GST control)","2.9 fold enrichment (6-mer frequency, TF over GST control)","2.37 fold enrichment (6-mer frequency, TF over GST control)"
ACTATG,"1.15 fold enrichment (6-mer frequency, TF over GST control)","1.2 fold enrichment (6-mer frequency, TF over GST control)","1.3 fold enrichment (6-mer frequency, TF over GST control)","1.28 fold enrichment (6-mer frequency, TF over GST control)","1.18 fold enrichment (6-mer frequency, TF over GST control)","1.16 fold enrichment (6-mer frequency, TF over GST control)","1.25 fold enrichment (6-mer frequency, TF over GST control)","1.19 fold enrichment (6-mer frequency, TF over GST control)"
ATCGAT,"1.13 fold enrichment (6-mer frequency, TF over GST control)","1.17 fold enrichment (6-mer frequency, TF over GST control)","1.1 fold enrichment (6-mer frequency, TF over GST control)","1.09 fold enrichment (6-mer frequency, TF over GST control)","1.11 fold enrichment (6-mer frequency, TF over GST control)","1.09 fold enrichment (6-mer frequency, TF over GST control)","1.15 fold enrichment (6-mer frequency, TF over GST control)","1.11 fold enrichment (6-mer frequency, TF over GST control)"
CCGTTC,"1.61 fold enrichment (6-mer frequency, TF over GST control)","1.44 fold enrichment (6-mer frequency, TF over GST control)","1.36 fold enrichment (6-mer frequency, TF over GST control)","1.41 fold enrichment (6-mer frequency, TF over GST control)","1.32 fold enrichment (6-mer frequency, TF over GST control)","1.56 fold enrichment (6-mer frequency, TF over GST control)","1.38 fold enrichment (6-mer frequency, TF over GST control)","1.37 fold enrichment (6-mer frequency, TF over GST control)"
